Measured values published in PubChem BioAssay.
Activity calls are given as the source filed them. No stated cut-off is given here; in the data, active means inhibition above about 30%; inactive means the rest. Square brackets hold non-standard residues; d marks the D form. Peptide text beside a SMILES is read from it. NMeY = CN[C@@H](Cc1ccc(O)cc1)C(=O)O; NMeF = CN[C@@H](Cc1ccccc1)C(=O)O; 2Abz = Nc1ccccc1C(=O)O

Each compound was assayed on transactivating tegument protein VP16 (Human herpesvirus 1), Gal4-VP16 luciferase reporter (assay: repression of VP16-driven luciferase reporter – cell-based, luminescence, high throughput, counter-screen for SRC3 inhibitor project (AID 588794)). Conditions: mammalian cells, at 3.6 µM, active compounds read high.

Row | Compound | inhibition
1 | CC(=O)Nc1nc(C)c(-c2csc(Nc3cccc([N+](=O)[O-])c3)n2)s1 | -11.4% (inactive)
2 | CS(=O)c1nc(-c2ccc(Br)cc2)cc(-c2ccccc2)c1C#N (stereo not given) | 26.6% (inactive)
3 | c1ccc(-n2nnnc2NCCCN2CCOCC2)cc1 | -8.35% (inactive)
4 | CC(C)C[C@@H]1NC(=O)[C@H](Cc2ccccc2)N(C)C(=O)[C@H](C)NC(=O)c2ccccc2NC(=O)[C@H](Cc2ccc(O)cc2)N(C)C1=O (cyclo([2Abz]A[NMeF]L[NMeY])) | 17.5% (inactive)
5 | Cc1ccc(S(=O)(=O)NCCC(=O)N2CCN(c3ccccc3)CC2)cc1C | -3.89% (inactive)
6 | CCCCCCC(=O)NNC(=O)CC(=O)Nc1ccccc1C(=O)O | -10.2% (inactive)
7 | CCCCNC(=O)c1onc(CSc2cc(C)cc(C)c2)c1C(=O)NCCCC | 4.86% (inactive)
8 | CNCC(C)COc1ccccc1OCc1ccccc1 (stereo not given) | 10.4% (inactive)
9 | C=CCc1cc(C(=O)N2CCCCC2)ccc1O | 19.9% (inactive)
10 | O=C(CN1CC(c2ccccc2)CC1=O)N/N=C/c1cc(Br)ccc1O (stereo not given) | 10.9% (inactive)
11 | COc1ccc(CNC(=O)COC(=O)c2cc(-c3ccc(Cl)s3)nc3ccccc23)cc1 | -13.6% (inactive)
12 | O=C(CCN1CCN(c2ccccc2)CC1)Nc1ccc(Cl)cc1 | 1.2% (inactive)
13 | O=S(=O)(c1ccccc1)c1nc(Nc2cccc(O)c2)sc1Cl | 0.89% (inactive)
14 | Cc1cc2[nH]c3c4ccccc4nc(C)c3c2cc1C | 33.8% (active)
15 | COc1cc(C(=O)N/N=C/c2coc3ccc(Cl)cc3c2=O)ccc1O | 15.9% (inactive)
16 | COc1cccc(CNC(=O)c2cc3c(c(-c4cccc(-c5cccc(C#N)c5)c4)n2)[C@H](CCO)N(S(=O)C(C)(C)C)C3)c1 (stereo not given in full) | 0.36% (inactive)
17 | Cc1ccc2[nH]c(C(=O)N/N=C/c3ccccc3O)c(C)c2c1 | 67.7% (active)
18 | CC(C(=O)N1c2ccccc2Sc2ccccc21)n1nnc(-c2cccs2)n1 (stereo not given) | 6.84% (inactive)
19 | CCCc1nn(C)c(C(=O)Nc2cccc(Cl)c2)c1Cl | 0.8% (inactive)
20 | CC(C)(C)c1csc(Sc2ccc([N+](=O)[O-])cn2)n1 | -8.39% (inactive)

Row | Compound | inhibition
21 | CCOC(=O)/C(C#N)=C/c1cc(C)n(-c2ccccc2)c1C | 18.2% (inactive)
22 | Cn1c(=O)n(C)c2cc(NS(=O)(=O)c3ccc(C(C)(C)C)cc3)ccc21 | 14.9% (inactive)
23 | O=C(Cn1cnc([N+](=O)[O-])n1)N/N=C/c1cc(Cl)ccc1O | 27.4% (inactive)
24 | COc1ccc(CNC(=O)c2ccc(Cl)c(S(=O)(=O)N3CCOCC3)c2)cc1OC | 27.5% (inactive)
25 | CCOc1ccc(OCC)c(NC(=O)CN(C)S(=O)(=O)c2cccc3nsnc23)c1 | 0.62% (inactive)
26 | CCC(O)CC(C(=O)NNc1ccccc1)C(=O)NNc1ccccc1 (stereo not given) | 11.1% (inactive)
27 | Clc1ccc(C[n+]2cc(-c3ccccc3)n3c2CCCCC3)c(Cl)c1 | 46.7% (active)
28 | O=C(Cc1ccccc1)NNC(=O)Nc1cccc(Cl)c1 | -0.2% (inactive)
29 | NC(=S)Nc1cc(Cl)cc(Cl)c1 | 20.4% (inactive)
30 | Cc1cc(=O)oc2cc(NC(=O)COc3cccc(C(F)(F)F)c3)ccc12 | -7.4% (inactive)
31 | Cc1ccc(NS(=O)(=O)c2ccc(OCC(=O)NCc3ccncc3)cc2)cc1 | 6.6% (inactive)
32 | Cc1cc[n+](C(C)C(=O)c2ccc(-c3ccccc3)cc2)cc1 (stereo not given) | 32% (active)
33 | COc1ccc(OC)c(N/C=C/C(=O)c2ccccc2)c1 | 17.5% (inactive)
34 | S=c1[nH]nc(C2CCCCC2)n1/N=C/c1ccco1 | -11.2% (inactive)
35 | COc1ccccc1NC(=O)Nc1nnc(Cc2ccc(F)cc2)s1 | 9.25% (inactive)
36 | CN(Cc1cccc(F)c1)C(=O)C1CC(=O)N(Cc2ccco2)C1 (stereo not given) | -6.54% (inactive)
37 | CC(=O)c1ccc(Nc2c3c(nc4ccccc24)CCCC3)cc1 | -3.62% (inactive)
38 | CC(=O)Nc1ccc(C(=O)N/N=C/c2cc(Br)cc(Br)c2O)cc1 | 11.2% (inactive)
39 | O=C(Nc1ccc(OC(F)(F)F)cc1)Nc1cccc([N+](=O)[O-])c1 | 1.65% (inactive)
40 | COc1ccc(C(=O)Cn2nc(CNc3ccc(Br)cc3)[n+]3c2CCCCC3)cc1 | 3.2% (inactive)
